The campaign covered roughly 310,000 compounds. About 14,000 (4.5%) showed an effect of 50% or more. The effect is printed as a negative number. The sample holds strong results, similar compounds and a random draw of the others, so the mix is not that of the screen.
biological target: human ether-à-go-go-related gene (hERG) potassium channel (human, UniProt Q12809); test: primary screen, population patch clamp on CHO cells stably expressing hERG; higher = less effect of the substance
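Note: peak tail current of the secondary pulse compared with the same well before compound.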

human ether-à-go-go-related gene (hERG) potassium channel, sequence (Q12809 whole entry, looked up): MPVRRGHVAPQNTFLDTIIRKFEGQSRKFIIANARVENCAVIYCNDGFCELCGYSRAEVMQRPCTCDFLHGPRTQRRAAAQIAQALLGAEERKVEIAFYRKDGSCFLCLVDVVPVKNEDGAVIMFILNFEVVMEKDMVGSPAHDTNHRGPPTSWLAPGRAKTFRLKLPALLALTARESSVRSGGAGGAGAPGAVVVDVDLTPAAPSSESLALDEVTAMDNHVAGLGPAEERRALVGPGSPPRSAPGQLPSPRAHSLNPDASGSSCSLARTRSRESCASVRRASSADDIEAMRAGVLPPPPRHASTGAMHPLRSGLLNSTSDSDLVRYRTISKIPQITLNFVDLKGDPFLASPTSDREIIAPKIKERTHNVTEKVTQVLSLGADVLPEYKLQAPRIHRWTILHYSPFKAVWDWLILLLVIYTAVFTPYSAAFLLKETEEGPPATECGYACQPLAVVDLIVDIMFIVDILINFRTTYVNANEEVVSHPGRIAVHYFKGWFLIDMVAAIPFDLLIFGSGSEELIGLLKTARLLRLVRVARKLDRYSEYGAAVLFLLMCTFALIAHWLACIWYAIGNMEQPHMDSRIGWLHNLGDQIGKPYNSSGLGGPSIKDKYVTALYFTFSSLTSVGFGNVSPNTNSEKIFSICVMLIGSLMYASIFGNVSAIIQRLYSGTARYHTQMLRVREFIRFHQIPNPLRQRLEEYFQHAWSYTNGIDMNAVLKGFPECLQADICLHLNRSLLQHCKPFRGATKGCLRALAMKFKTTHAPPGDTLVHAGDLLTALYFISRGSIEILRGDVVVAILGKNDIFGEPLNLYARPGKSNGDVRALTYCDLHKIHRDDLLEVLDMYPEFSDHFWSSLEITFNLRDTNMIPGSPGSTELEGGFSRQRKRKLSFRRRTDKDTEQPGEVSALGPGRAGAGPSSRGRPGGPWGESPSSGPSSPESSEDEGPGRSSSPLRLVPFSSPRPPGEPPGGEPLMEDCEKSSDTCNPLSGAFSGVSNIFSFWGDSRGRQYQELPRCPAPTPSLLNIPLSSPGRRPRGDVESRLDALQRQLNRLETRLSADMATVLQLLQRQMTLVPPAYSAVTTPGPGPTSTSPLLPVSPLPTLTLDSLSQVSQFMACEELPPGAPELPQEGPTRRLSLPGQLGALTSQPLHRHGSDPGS

Compound | hERG current change (%, negative = inhibition) at 10uM
COc1ccc(C2=NS(=O)(=O)N(C)C(C(=O)NCc3ccccn3)=C2)cc1 | -33.9%
CCOC(=O)c1ccc(CNC(=O)CSc2nnc(-c3ccncc3)o2)cc1 | -1.31%
Cn1c(=O)[nH]c(=O)c2c1nc(Br)n2CCCCSc1nc2ccccc2o1 | -55.6%
OC1(c2ccc(F)cc2)CN(c2ccccc2)C2=[N+]1CCS2.[Br-] (stereo not drawn) | -13.9%
CC(=O)N1CCc2[nH]c3ccccc3c2C1 | 4.55%
CC(C)=CCN1CCN(C/C(Cl)=C/c2ccccc2)CC1CCO (stereo not drawn) | -26.9%
CC/C(=N\Nc1ccc([N+](=O)[O-])cc1[N+](=O)[O-])c1ccc(O)cc1 | 21.7%
CC(NCc1ccco1)C(=O)N1CCc2ccccc2C1.Cl (stereo not drawn) | 14%
Cl.O=C(c1ccco1)N1CCN(C(c2ccccc2Cl)c2nnnn2Cc2ccco2)CC1 (stereo not drawn) | -65.1%
CC1(C)CC(=O)C2=C(C1)NC(=O)NC2c1ccccc1Cl (stereo not drawn) | 16.3%
CC[n+]1c(/C=C/Nc2ccccc2)sc2ccccc21.[I-] | -72.2%
Cc1ccccc1NC(=O)c1cccnc1 | -7.59%
CSc1ccc(NC(=O)NCCN2CCc3ccccc3C2)cc1 | -43.6%
S=C(NCCc1ccccc1)N1CCCC1 | 9.47%
O=C(CSc1ccc2nnc(-c3ccccn3)n2n1)Nc1ccc2c(c1)OCCO2 | -40.6%
O=C(CSc1nnc(NC(=O)C2CC2)s1)Nc1ccc(F)cc1 | 12.5%
COc1ccc(CNC(=O)CN(Cc2ccccc2)S(=O)(=O)c2ccc(Cl)cc2)cc1 | -61.7%
O=C(c1cc(C2CC2)on1)N1CCCC(N2CCN(c3ccc(F)cc3)CC2)C1 (stereo not drawn) | -63.7%
C=CCNC(=O)c1cc2c(=O)n3cc(C)ccc3nc2nc1NCC1CCCO1 (stereo not drawn) | -73%
CCOC(=O)N1CCN(Cc2nc3cc([N+](=O)[O-])ccc3n2C)CC1 | -24.5%
COc1ccc(C2Nc3ccccc3C(=O)N2Cc2ccccc2)cc1 (stereo not drawn) | 3.75%
Cc1cc(C)n(CCC(=O)Nc2ccc3c(c2)OCCO3)n1 | 17.1%
CCCc1nc(SCC(=O)c2ccccc2)c2c(=O)n(C)c(=O)n(C)c2n1 | -23.5%

Compound | hERG current change (%, negative = inhibition) at 10uM
Cc1ccc(NC(=O)C2CCN(S(=O)(=O)c3ccc4c(c3)CCCC(=O)N4)CC2)cc1N(C)C | -14.7%
O=C(CCc1c[nH]c2ccccc12)NCc1ccco1 | 32.4%
CN(C)C(=O)c1ccc(NC(=O)c2ccccc2Sc2ccccc2C#N)cc1 | 1.57%
O=C(CCN1CCN(c2ccc(F)cc2)CC1)Nc1ccccc1F | -43%
Cc1cccc(N2CC(C)Cn3c2nc2c3c(=O)[nH]c(=O)n2C)c1 (stereo not drawn) | -0.757%
CCC(C)C(NC(N)=O)C(=O)Nc1ccc(C)c(Cl)c1 (stereo not drawn) | 10.9%
COc1ccc(-n2ncc3c2CC(C)(C)CC3NC(=O)Cc2nonc2C)cc1 (stereo not drawn) | 3.4%
CCOC(=O)C1(CCCc2ccccc2)CCN(Cc2nccn2CC)CC1 | -74%
CCCCc1ccc(NC(=O)C(C)CC)cc1 (stereo not drawn) | -50.5%
Br.CN(/N=C/c1ccncc1)C1=NCCN1 | 5.06%
CC(C(=O)OCC(=O)c1cccc([N+](=O)[O-])c1)N1C(=O)C2C3CCC(C3)C2C1=O (stereo not drawn) | 2.55%
COc1cc2cc(C)nc(Cc3cccc4ccccc34)c2cc1OC | 8.53%
CCOC(=O)C(CC)Sc1ncnc2nc[nH]c12 (stereo not drawn) | -12.4%
CC(=O)N1N=C(c2cccs2)CC1c1ccc(C)o1 (stereo not drawn) | 7.07%
Cc1ccc(C(C)C)c(OCC(=O)Nc2ccc(Cl)cn2)c1 | -8.82%
Cc1cccc(NS(=O)(=O)c2cccc(C(=O)N3CCCCCC3)c2)c1 | -3.09%
COc1ccc(Cl)cc1S(=O)(=O)N1CCC(C(=O)NCc2ccccn2)CC1 | -7.12%
O=C1CCCC2=C1C(c1ccccc1)C1C(=O)c3ccccc3C1=N2 (stereo not drawn) | 6.16%
COc1cc(/C=N/NC(=O)CCN2CCCCC2)ccc1O | -12%
C=CCc1ccccc1OCC(O)CN1CCN(CCO)CC1.Cl (stereo not drawn) | 11.3%
COc1ccc(OC)c(CCNC(=O)C2CCN(c3ncnc4c3nc3n4CCCCC3)CC2)c1 | -0.169%
Cc1cccc(OCCCn2c(CO)nc3ccccc32)c1 | -32.3%

— publication PMC4336329 (PLoS ONE, 2015)
